# In PubChem BioAssay (NCI):
# “And” between values parts separate entries of the source, which are not always exact repeats. Identical values can stand only once. Compounds without any hit were thinned out: in the full panel of roughly 79,000, 15% have a hit. The source holds several records for some structures; these can differ, active in one and inactive in another. The source made the active and inactive calls. Cut-off read from the data, not from the text of the source: active = growth inhibition above about 70%; inactive = the rest.
# Columns and labels:
# [1] = NCI Yeast Anticancer Drug Screen. Data for the wt1 strain (AID 149);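 note: 0% = growth of vehicle-treated wt1 cultures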; settings: S. cerevisiae wt1 strain (SPY 50644) growth inhibition, stronger effect = higher value
# Method in brief: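 Using yeast strain wt1, compound-induced growth inhibition was determined against vehicle-treated cultures.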
# [2] = NCI Yeast Anticancer Drug Screen. Data for the rad50EPP+ strain (AID 151);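 note: 0% = growth of vehicle-treated control cultures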; settings: S. cerevisiae rad50 mutant strain, stronger effect = higher value
# Method in brief: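 In this screen, rad50EPP+ yeast were exposed to compounds. Growth inhibition was scored against vehicle-treated controls.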
# [3] = NCI Yeast Anticancer Drug Screen. Data for the mgt1 strain (AID 153); settings: S. cerevisiae mgt1 mutant growth inhibition, stronger effect = higher value
# Method in brief: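 mgt1 strain exposed; growth vs vehicle control recorded as inhibition.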
# [4] = NCI Yeast Anticancer Drug Screen. Data for the rad50 strain (AID 155);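 note: 0% = growth of vehicle-only cultures of the same strain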; settings: S. cerevisiae rad50 strain growth inhibition, stronger effect = higher value
# Method in brief: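 Relative growth inhibition (compound vs vehicle) was measured in yeast with a defined repair-gene alteration.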
# [5] = NCI Yeast Anticancer Drug Screen. Data for the mec2-1 strain (AID 157); settings: S. cerevisiae mec2-1 strain, stronger effect = higher value
# Method in brief: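 Vehicle-treated cultures served as reference for growth inhibition of compound-exposed mec2-1 yeast.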
# [6] = NCI Yeast Anticancer Drug Screen. Data for the rad14 strain (AID 159);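 note: 0% = growth of vehicle-treated control cultures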; settings: S. cerevisiae rad14 strain growth inhibition, stronger effect = higher value
# Method in brief: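 Screen for anticancer potential: a yeast strain altered in DNA damage repair is grown with compound, and reduced growth is quantified against vehicle controls.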
# [7] = NCI Yeast Anticancer Drug Screen. Data for the sgs1 mgt1 strain (AID 161);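 note: 0% = growth of cultures given vehicle only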; settings: S. cerevisiae sgs1 mgt1 strain, stronger effect = higher value
# Method in brief: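 Read-out: growth inhibition vs vehicle controls. Cells: mutant yeast strain deficient in DNA damage repair.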
# [8] = NCI Yeast Anticancer Drug Screen. Data for the CLN2oe strain (AID 163);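 note: 0% = growth of vehicle-only control cultures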; settings: S. cerevisiae CLN2oe strain, stronger effect = higher value
# Method in brief: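 Inhibition relative to vehicle-treated yeast is reported. Cells: strain with genetic alteration in cell-cycle control, grown with compound.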
# [9] = NCI Yeast Anticancer Drug Screen. Data for the bub3 strain (AID 167); settings: S. cerevisiae bub3 mutant strain, stronger effect = higher value
# Method in brief: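 Screening used yeast with an engineered genetic alteration affecting cell cycle control. Compound-exposed cultures were compared with vehicle cultures, and reduced growth was taken as inhibition.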
# [10] = NCI Yeast Anticancer Drug Screen. Data for the wt2 strain (AID 169);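 note: 0% = growth of vehicle-treated yeast cultures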; settings: S. cerevisiae wt2 strain growth inhibition, stronger effect = higher value
# Method in brief: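 Inhibition of yeast growth was determined after compound treatment, normalised to controls receiving only vehicle.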
# [11] = NCI Yeast Anticancer Drug Screen. Data for the mlh1 strain (AID 171);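 note: 0% = growth of vehicle-treated control cultures of the same strain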; settings: S. cerevisiae mlh1 strain growth inhibition, stronger effect = higher value
# Method in brief: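 Vehicle-normalised growth inhibition of a repair- or checkpoint-altered yeast strain following compound treatment.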
# [12] = NCI Yeast Anticancer Drug Screen. Data for the sgs1 strain (AID 173);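 note: 0% = growth of vehicle-only control cultures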; settings: S. cerevisiae sgs1 mutant, stronger effect = higher value
# Method in brief: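 Screen format: yeast with repair or checkpoint alterations, compound exposure, growth read relative to vehicle.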
# [13] = NCI Yeast Anticancer Drug Screen. Data for the mlh1 rad18 strain (AID 175); settings: S. cerevisiae mlh1 rad18 strain growth inhibition, stronger effect = higher value
# Method in brief: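 Vehicle-treated cultures served as the reference for growth inhibition in a yeast strain carrying DNA damage repair alterations exposed to each compound.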
# [14] = NCI Yeast Anticancer Drug Screen. Data for the rad18 strain (AID 177); settings: S. cerevisiae rad18 mutant growth inhibition, stronger effect = higher value
# Method in brief: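 Test articles were incubated with altered yeast defective in DNA damage repair. Results are given as inhibition of growth versus vehicle.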
# [15] = NCI Yeast Anticancer Drug Screen. Data for the cln2 rad14 strain (AID 165);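 note: 0% = growth equal to vehicle treated cultures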; settings: S. cerevisiae cln2 rad14 strain, stronger effect = higher value
# Method in brief: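 Each compound was tested on cln2 rad14 yeast. Inhibition of growth was calculated against vehicle-exposed controls.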
# [16] = at 5.0 µM (retest, dose inferred, filed as 0.5)
# [17] = at 50.0 µM (retest, dose inferred, filed as 5.0)
smiles,measurement,setting,value
O=C(/C(=C/c1ccccc1)CBr)c1ccccc1,growth inhibition,[1]; at 1.2 µM,0% (inactive)
same,growth inhibition,[1]; at 3.7 µM,11% (inactive)
same,growth inhibition,[1]; at 11.0 µM,43% (inactive)
same,growth inhibition,[1]; at 33.0 µM,90% (active)
same,growth inhibition,[1]; at 100.0 µM,99% (active)
same,growth inhibition,[2]; at 1.2 µM,17% (inactive)
same,growth inhibition,[2]; at 3.7 µM,50% (inactive)
same,growth inhibition,[2]; at 11.0 µM,82% (active)
same,growth inhibition,[2]; at 33.0 µM,96% (active)
same,growth inhibition,[2]; at 100.0 µM,99% (active)
same,growth inhibition,[3]; at 1.2 µM,-1% (inactive)
same,growth inhibition,[3]; at 3.7 µM,7% (inactive)
same,growth inhibition,[3]; at 11.0 µM,49% (inactive)
same,growth inhibition,[3]; at 33.0 µM,95% (active)
same,growth inhibition,[3]; at 100.0 µM,99% (active)
same,growth inhibition,[4]; at 1.2 µM,4% (inactive)
same,growth inhibition,[4]; at 3.7 µM,15% (inactive)
same,growth inhibition,[4]; [16],22% (inactive)
same,growth inhibition,[4]; at 11.0 µM,61% (inactive)
same,growth inhibition,[4]; at 33.0 µM,96% (active)
same,growth inhibition,[4]; [17],98% (active)
same,growth inhibition,[4]; at 50.0 µM,66.5% (inactive) and 79.2% (active)
same,growth inhibition,[4]; at 100.0 µM,99% (active)
same,growth inhibition,[5]; at 1.2 µM,3% (inactive)
same,growth inhibition,[5]; at 3.7 µM,12% (inactive)
same,growth inhibition,[5]; [16],3% (inactive)
same,growth inhibition,[5]; at 11.0 µM,58% (inactive)
same,growth inhibition,[5]; at 33.0 µM,96% (active)
same,growth inhibition,[5]; [17],98% (active)
same,growth inhibition,[5]; at 50.0 µM,80.5% (active) and 61.1% (inactive)
same,growth inhibition,[5]; at 100.0 µM,99% (active)
same,growth inhibition,[6]; at 1.2 µM,3% (inactive)
same,growth inhibition,[6]; at 3.7 µM,9% (inactive)
same,growth inhibition,[6]; at 11.0 µM,38% (inactive)
same,growth inhibition,[6]; at 33.0 µM,93% (active)
same,growth inhibition,[6]; at 100.0 µM,99% (active)
same,growth inhibition,[7]; [16],50% (inactive)
same,growth inhibition,[7]; [17],99% (active)
same,growth inhibition,[7]; at 50.0 µM,74% (active) and 59% (inactive)
same,growth inhibition,[8]; at 1.2 µM,2% (inactive)
same,growth inhibition,[8]; at 3.7 µM,6% (inactive)
same,growth inhibition,[8]; at 11.0 µM,47% (inactive)
same,growth inhibition,[8]; at 33.0 µM,95% (active)
same,growth inhibition,[8]; at 100.0 µM,99% (active)
same,growth inhibition,[9]; at 1.2 µM,-3% (inactive)
same,growth inhibition,[9]; at 3.7 µM,0% (inactive)
same,growth inhibition,[9]; [16],22% (inactive)
same,growth inhibition,[9]; at 11.0 µM,54% (inactive)
same,growth inhibition,[9]; at 33.0 µM,94% (active)
same,growth inhibition,[9]; [17],94% (active)
same,growth inhibition,[9]; at 50.0 µM,57.4% (inactive) and 83.7% (active)
same,growth inhibition,[9]; at 100.0 µM,99% (active)
same,growth inhibition,[10]; at 1.2 µM,4% (inactive)
same,growth inhibition,[10]; at 3.7 µM,14% (inactive)
same,growth inhibition,[10]; at 11.0 µM,62% (inactive)
same,growth inhibition,[10]; at 33.0 µM,95% (active)
same,growth inhibition,[10]; at 100.0 µM,99% (active)
same,growth inhibition,[11]; at 1.2 µM,3% (inactive)
same,growth inhibition,[11]; at 3.7 µM,11% (inactive)
same,growth inhibition,[11]; at 11.0 µM,67% (inactive)
same,growth inhibition,[11]; at 33.0 µM,97% (active)
same,growth inhibition,[11]; at 100.0 µM,99% (active)
same,growth inhibition,[12]; at 1.2 µM,5% (inactive)
same,growth inhibition,[12]; at 3.7 µM,21% (inactive)
same,growth inhibition,[12]; at 11.0 µM,77% (active)
same,growth inhibition,[12]; at 33.0 µM,96% (active)
same,growth inhibition,[12]; at 100.0 µM,99% (active)
same,growth inhibition,[13]; [16],68% (inactive)
same,growth inhibition,[13]; [17],99% (active)
same,growth inhibition,[13]; at 50.0 µM,74.5% (active) and 90.6% (active)
same,growth inhibition,[14]; at 1.2 µM,6% (inactive)
same,growth inhibition,[14]; at 3.7 µM,22% (inactive)
same,growth inhibition,[14]; at 11.0 µM,81% (active)
same,growth inhibition,[14]; at 33.0 µM,96% (active)
same,growth inhibition,[14]; at 100.0 µM,99% (active)
N=c1oc2ccccc2cc1-c1nc2ccccc2[nH]1,growth inhibition,[1]; at 1.2 µM,1% (inactive)
same,growth inhibition,[1]; at 3.7 µM,9% (inactive)
same,growth inhibition,[1]; at 11.0 µM,15% (inactive)
same,growth inhibition,[1]; at 33.0 µM,28% (inactive)
same,growth inhibition,[1]; at 100.0 µM,45% (inactive)
same,growth inhibition,[2]; at 1.2 µM,30% (inactive)
same,growth inhibition,[2]; at 3.7 µM,48% (inactive)
same,growth inhibition,[2]; at 11.0 µM,58% (inactive)
same,growth inhibition,[2]; at 33.0 µM,85% (active)
same,growth inhibition,[2]; at 100.0 µM,91% (active)
same,growth inhibition,[3]; at 1.2 µM,13% (inactive)
same,growth inhibition,[3]; at 3.7 µM,11% (inactive)
same,growth inhibition,[3]; at 11.0 µM,24% (inactive)
same,growth inhibition,[3]; at 33.0 µM,43% (inactive)
same,growth inhibition,[3]; at 100.0 µM,79% (active)
same,growth inhibition,[4]; at 1.2 µM,15% (inactive)
same,growth inhibition,[4]; at 3.7 µM,18% (inactive)
same,growth inhibition,[4]; [16],7% (inactive)
same,growth inhibition,[4]; at 11.0 µM,31% (inactive)
same,growth inhibition,[4]; at 33.0 µM,64% (inactive)
same,growth inhibition,[4]; [17],85% (active)
same,growth inhibition,[4]; at 50.0 µM,70% (inactive)
same,growth inhibition,[4]; at 100.0 µM,88% (active)
same,growth inhibition,[5]; at 1.2 µM,-6% (inactive)
same,growth inhibition,[5]; at 3.7 µM,10% (inactive)
same,growth inhibition,[5]; [16],2% (inactive)
same,growth inhibition,[5]; at 11.0 µM,11% (inactive)
same,growth inhibition,[5]; at 33.0 µM,26% (inactive)
same,growth inhibition,[5]; [17],66% (inactive)
same,growth inhibition,[5]; at 50.0 µM,31.8% (inactive)
same,growth inhibition,[5]; at 100.0 µM,62% (inactive)
same,growth inhibition,[6]; at 1.2 µM,5% (inactive)
same,growth inhibition,[6]; at 3.7 µM,11% (inactive)
same,growth inhibition,[6]; at 11.0 µM,25% (inactive)
same,growth inhibition,[6]; at 33.0 µM,39% (inactive)
same,growth inhibition,[6]; at 100.0 µM,88% (active)
same,growth inhibition,[7]; [16],13% (inactive)
same,growth inhibition,[7]; [17],62% (inactive)
same,growth inhibition,[7]; at 50.0 µM,47.8% (inactive)
same,growth inhibition,[15]; [16],5% (inactive)
same,growth inhibition,[15]; [17],27% (inactive)
same,growth inhibition,[15]; at 50.0 µM,28.3% (inactive)
same,growth inhibition,[9]; at 1.2 µM,-13% (inactive)
same,growth inhibition,[9]; at 3.7 µM,-12% (inactive)
same,growth inhibition,[9]; [16],23% (inactive)
same,growth inhibition,[9]; at 11.0 µM,-3% (inactive)
same,growth inhibition,[9]; at 33.0 µM,9% (inactive)
same,growth inhibition,[9]; [17],56% (inactive)
same,growth inhibition,[9]; at 50.0 µM,33.8% (inactive)
same,growth inhibition,[9]; at 100.0 µM,57% (inactive)
same,growth inhibition,[10]; at 1.2 µM,-31% (inactive)
same,growth inhibition,[10]; at 3.7 µM,-29% (inactive)
same,growth inhibition,[10]; at 11.0 µM,-13% (inactive)
same,growth inhibition,[10]; at 33.0 µM,47% (inactive)
same,growth inhibition,[10]; at 100.0 µM,80% (active)
same,growth inhibition,[11]; at 1.2 µM,0% (inactive)
same,growth inhibition,[11]; at 3.7 µM,3% (inactive)
same,growth inhibition,[11]; at 11.0 µM,17% (inactive)
same,growth inhibition,[11]; at 33.0 µM,42% (inactive)
same,growth inhibition,[11]; at 100.0 µM,82% (active)
